Source: PubChem BioAssay
Rows were chosen to be rich in hits. Some 0.78% of all compounds tested hit in one or more screens of this group.
SSB-PriA inh: inhibitors of Klebsiella pneumoniae PriA binding to SSB C-terminal tail, primary screen, biochemical, AlphaScreen; PriA–SSB C-terminal tail interaction (Klebsiella pneumoniae); AlphaScreen SSBct-PriA binding, biotinylated peptide; inhibition, % at 33 µM; hit rate 0.6% among 430,000; in the data active = inhibition mostly above about 37%, no sharp cut-off; inactive = mostly below about 20%
3CLpro inhibitor: SARS-CoV 3CLpro protease inhibitors, primary screen, biochemical, quenched FRET; Replicase polyprotein 1ab (Severe acute respiratory syndrome coronavirus), P0C6X7; recombinant SARS-CoV 3CLpro, quenched FRET peptide cleavage; inhibition, % at 6 µM; hit rate 0.14% among 290,000; in the data active = inhibition above about 12%
BJeLR lethal: MLPCN primary cell-based screen for lethality selective to Ras in HRASV12 cells. AID 1554, 2009. BJeLR (HRASV12) viability, CellTiter-Glo ATP luminescence, 48 h. hit rate 0.17% among 300,000. inhibition, % (test concentration not listed); in the data active = inhibition above about 50%
Hits are given with their value; n = inactive; x = no result shown; ! = repeats disagree.

SMILES | SSB-PriA inh | 3CLpro inhibitor | BJeLR lethal
CC1=CC(=O)C(C(C)C)=C/C1=C(\c1cc(C(C)C)c(O)cc1C)c1ccccc1S(=O)(=O)O | 59.0 | x | x
N#Cc1nc(-c2ccco2)oc1N1CCc2ccccc2C1 | 43.2 | n | n
CCOc1ccccc1C(=O)NCCc1nc2c(c(C(F)(F)F)n1)CCCC2 | n | x | x
CC(=O)n1cc(CO)c2ccccc21 | n | n | n
CC(=O)c1cccc(NC(=O)c2cc3nc(C)ccc3o2)c1 | n | x | x
O=C(c1ccccc1)N1CCN(c2ccc(NCc3ccc4c(c3)OCO4)cc2)CC1 | 46.2 | n | n
O=C(CSc1nccn1-c1ccccc1)N1CCc2ccccc21 | n | n | n
NS(=O)(=O)c1ccc(NC(=O)C2CCCN2c2nc3ccccc3o2)cc1 (stereo unspecified) | n | x | x
O=C(CSc1cccc2cccnc12)Nc1cccc(C(F)(F)F)c1 | 125.5 | x | x
COc1ccc(-n2nncc2CN2CCN(C(=O)C3(c4ccccc4)CC3)CC2)cc1F | n | x | x
Cc1ccc(N2C(=O)c3ccccc3C2O)nc1 (stereo unspecified) | x | n | 69.9
COc1ccc(C=NNC(=O)c2ccccc2)cc1COc1ccc(F)cc1 | n | x | x
CCOc1ccc(-c2nc(SCC(=O)N3CCCC3)c3c(=O)n(C)c(=O)n(C)c3n2)cc1 | n | x | x
CCCN1CCCc2cc(CCNS(=O)(=O)c3ccc(OCC)c(F)c3)ccc21 | 39 | x | x
O=C(CSc1ccc2nnc(-c3cccnc3)n2n1)OCc1ccccc1 | n | x | x
CCN1CCN(Cc2ccc(O)c3ncccc23)CC1 | 123 | x | x
Nc1nc2ccc([N+](=O)[O-])c(N)c2s1 | 55 | n | n
Oc1c(I)cc(I)c2cccnc12 | 58 | n | n
Cc1cc(NC(=O)Cn2nc(-c3ccco3)n(C3CC3)c2=O)no1 | n | x | x
Cn1c(=O)c2[nH]c(CNc3ccc(C(=O)O)cc3)nc2n(C)c1=O | 72 | n | n
CCOC(=O)c1c(SCC(=O)c2ccc(F)cc2)nc(=O)[nH]c1C | n | x | x
COc1ccc(NC(=O)COC(=O)CC23CC4CC(CC(C4)C2)C3)c([N+](=O)[O-])c1 | 65.6 | n | n
COc1ccc(NC(=O)c2ccc(-c3ccc(-c4noc(C)n4)cc3C)cc2)cc1N1CCN(C)CC1 | 39 | x | x
CN(C)c1ccc2nc3ccc(=[N+](C)C)cc-3sc2c1 | n | n | x
COc1ccc(-c2cc3ccccc3n2CC(O)CN2CCC(C)CC2)cc1 (stereo unspecified) | n | n | n
SMILES | SSB-PriA inh | 3CLpro inhibitor | BJeLR lethal
O=C(c1ccc(CSCc2ccccc2F)o1)N1CCN(c2ccc(N3CCOCC3)nn2)CC1 | 95.6 | n | n
O=c1c(-c2nc(-c3ccncc3)no2)cccn1Cc1ccccc1C(F)(F)F | n | x | x
Cc1ccc(NC(=O)C2CCN(c3cc(C4CC4)ncn3)CC2)c(Br)c1 | n | x | x
Cn1ccnc1SCC(=O)Nc1ccc(SC(F)F)cc1 | n | x | x
CCN1/C(=C/C=C/C=C/c2sc3ccccc3[n+]2CC)Sc2ccccc21 | x | n | 69
c1cncc(CSc2nnc3ccc(-c4cccnc4)nn23)c1 | n | x | x
Cc1cs/c(=N/N=C2CCCCC2)n1Cc1ccco1 | n | x | x
CCC(C)Nc1ccc(NC(C)CC)cc1 (stereo unspecified) | 39.6 | x | x
COC1(CNC(=O)C(=O)Nc2ccc3c(c2)OCO3)CCSC1 (stereo unspecified) | n | x | x
Cc1cc(F)ccc1S(=O)(=O)Nc1ccc2c(c1)N(C(=O)c1ccccc1)CCC2 | n | x | x
CNC(=O)CCc1nc2ccccc2n(CC(=O)Nc2ccc(C(=O)OC)cc2)c1=O | n | x | x
COc1ccc(C(C(=O)NC2CCCCC2)N(C(=O)CCl)c2ccc(C)cc2)cc1 (stereo unspecified) | n | n | 135.2
CSc1nc2ccc3nc(N)sc3c2s1 | n | x | x
c1cnc2c(OCc3cn4cccnc4n3)cccc2c1 | 43.2 | n | x
O=C(NCCn1nc(-c2cccs2)ccc1=O)Nc1ccc(OC(F)(F)F)cc1 | n | x | x
CCOC(=O)CNC(=O)c1nnn2cc(-c3ccccc3OC)[nH]c(=O)c12 | n | x | x
Cc1nnc(NC(=O)C2CN(S(C)(=O)=O)C2)s1 | n | x | x
Cc1ccc2c(c1)COc1c3ccc(C(=O)N4CCCCC4)cc3nn1-2 | n | x | n
CCS(=O)(=O)c1cccc(C(=O)Nc2nc3c(C)cccc3s2)c1 | n | x | x
COC(=O)Cn1c(=NC(=O)c2cccs2)sc2cc(S(N)(=O)=O)ccc21 | n | x | x
Cc1noc(-c2ccc3nccnc3c2)n1 | 41 | x | x
Cc1cccc(-c2cc3c(N=O)c4ccccc4c-3n[nH]2)c1 | n | n | n
COc1ccc(-c2ccc(=O)n(C(C)C(=O)Nc3cc(C)no3)n2)cc1 (stereo unspecified) | n | x | x
COc1ccc(-c2nc3cc(C)ccn3c2NCc2ccc3c(c2)OCO3)cc1 | 54 | n | n
CC1CCc2c(sc(NC(=O)Oc3ccccc3)c2C(N)=O)C1 (stereo unspecified) | n | x | x
SMILES | SSB-PriA inh | 3CLpro inhibitor | BJeLR lethal
CC(=O)c1sc(NC(=O)CCCS(=O)(=O)c2ccc(Cl)cc2)nc1C | n | x | x
O=C(Nc1nc2cc3c(cc2s1)OCCO3)c1cc(Cl)sc1Cl | n | x | x
Cn1c(NC(=O)c2ccco2)c(-c2cccs2)c(=O)c2ccccc21 | n | x | x
CCN(CC)c1ccc(C=C2C(=O)NC(=S)NC2=O)cc1 | n | n | 51
COc1cc2nc(C3CCC3)nc(N3CCN(c4ccccn4)CC3)c2cc1OC | n | n | n
O=[N+]([O-])c1ccc(C2CCCC/C2=N\OCc2cccc(F)c2)c([N+](=O)[O-])c1 (stereo unspecified) | x | n | n
Cc1ccc(-c2cc3c(N=O)c4ccccc4c-3n[nH]2)cc1 | n | n | 70
Cc1ccc(-c2c(C)sc3ncnc(-n4nc(C)cc4N)c23)cc1 | n | x | x
Cc1cccc2sc(N(CCCN(C)C)C(=O)c3nc4ccccc4s3)nc12 | 51 | n | n
COc1cc([N+](=O)[O-])ccc1NC(=O)CSc1cccc2cccnc12 | n | x | x
COc1cccc(OCC(=O)Nc2ccc3c(c2)CN(C(C)=O)CC3)c1 | n | x | x
O=C(c1ccc(N2CCOCC2)nn1)N1CCN(c2ccccn2)CC1 | n | x | x
CCC(C)Sc1ccc(-c2nc3ccc(C)cn3c2NCc2ccccc2)cc1OC (stereo unspecified) | n | x | n
COc1cc2c(c(OC)c1)C(c1cccc(OC)c1OC)CC(=O)N2 (stereo unspecified) | 115 | n | n
CCOCC(=O)NCC(CC)(OC)c1ccccc1 (stereo unspecified) | n | x | x
Nn1c(SC/C=C/c2ccccc2)nnc1-c1ccccn1 | 90.4 | n | n
Cc1nnc(-c2cc3ccccc3n2CC(=O)Nc2ccc(Br)cc2)o1 | n | x | x
CCOC(=O)C(C)C(C)=NNc1ccc([N+](=O)[O-])cc1[N+](=O)[O-] (stereo unspecified) | 66.8 | x | x
Cc1cc(O)c(C=Nc2cccc(C(F)(F)F)c2)c(=O)o1 | n | x | x
CC1(C)c2[nH]c3ccccc3c2C[C@@H]2C(=O)N(Cc3ccccc3)C(=O)N21 | n | x | n
